# Test results from PubChem BioAssay.
# Calls of active or inactive are those of the source.
# Assays:
# [1] = optical density shifts of acrAB sulA E. coli – strain DRC41, OD650, 48 h, E. coli filamentation inducer project, primary screen (AID 1152); details: higher = more signal, called active from +8 up or from −8 down;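 further: E. coli MC1000 strain DRC41 lacking acrAB efflux pump and sulA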
# [2] = probe aLefty1 binding on compound microarray – biochemical, small-molecule microarray, 635/667 nm fluorescence, primary screen (AID 1153); details: higher = more signal;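 further: score merges spot fluorescence with signal-to-noise ratio from the scanned slide images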
# [3] = plasmodial surface anion channel blockers, osmotic lysis – cell-based, P. falciparum Indochina, OD700, 1 h, primary screen (AID 1154); details: P. falciparum Indochina infected RBC osmotic lysis, higher = more signal, called active from +8 up or from −8 down
# [4] = plasmodial surface anion channel blockers, osmotic lysis – cell-based, P. falciparum Indochina, OD700, 2 h, primary screen (AID 1155);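 further: lysis reports solute entry through the parasite surface anion channel PSAC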; details: P. falciparum Indochina infected erythrocytes, higher = more signal, called active from +8 up or from −8 down
# [5] = changes in parasitized red cell lysis, either direction – P. falciparum Indochina, OD700, 3 h, PSAC antagonist project, primary screen (AID 1156); details: P. falciparum-infected erythrocytes, osmotic lysis, higher = more signal, called active from +8 up or from −8 down
# [6] = plasmodial surface anion channel blockers, osmotic lysis – cell-based, P. falciparum Indochina, OD700, 18 h, primary screen (AID 1157); details: P. falciparum Indochina infected erythrocytes, osmotic lysis OD700, 18 h; higher = more signal, called active from +8 up or from −8 down
# [7] = S6 kinase pathway phospho-S6 level changes – cell-based, A549, cytoblot, luminescence, serum-stimulated, primary screen (AID 1158); details: 5 h, higher = more signal;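 further: serum-stimulated A549 lung adenocarcinoma cells; signal is phosphorylated S6 detected by cytoblot immunostaining with HRP secondary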
# [8] = biological target: NADPH oxidase 2 (Homo sapiens) (UniProt P04839); experiment: compounds shifting NOX2 Amplex Red fluorescence – cell-based, HEK293-NOX2, PMA-stimulated, NOX inhibitor project, primary screen (AID 1159); details: 45 min, higher = more signal, called active from +8 up or from −8 down; further: test concentration not given here
# Chain of NADPH oxidase 2 (Homo sapiens) (P04839 whole entry, looked up): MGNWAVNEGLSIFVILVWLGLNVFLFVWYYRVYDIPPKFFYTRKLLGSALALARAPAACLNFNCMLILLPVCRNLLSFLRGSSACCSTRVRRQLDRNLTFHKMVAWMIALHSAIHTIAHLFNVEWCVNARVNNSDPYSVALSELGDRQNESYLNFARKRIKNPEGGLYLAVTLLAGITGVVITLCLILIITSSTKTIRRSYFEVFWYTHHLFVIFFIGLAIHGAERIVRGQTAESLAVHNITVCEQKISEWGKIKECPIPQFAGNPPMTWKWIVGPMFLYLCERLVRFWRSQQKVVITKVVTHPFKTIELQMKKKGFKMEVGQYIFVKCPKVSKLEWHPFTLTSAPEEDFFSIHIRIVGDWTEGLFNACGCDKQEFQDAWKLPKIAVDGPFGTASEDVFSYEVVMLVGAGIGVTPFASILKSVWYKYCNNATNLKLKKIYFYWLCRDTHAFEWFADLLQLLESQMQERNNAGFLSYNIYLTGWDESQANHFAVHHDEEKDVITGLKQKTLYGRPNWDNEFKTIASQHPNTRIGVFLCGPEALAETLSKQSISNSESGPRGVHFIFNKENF
# [9] = biological target: NADPH oxidase 4 (Homo sapiens) (UniProt Q9NPH5); experiment: compounds shifting NOX4 Amplex Red fluorescence – cell-based, HEK293-NOX4, tetracycline-induced, NOX inhibitor project, primary screen (AID 1160); details: HEK293-NOX4, Amplex Red H2O2 fluorescence, 45 min; higher = more signal, called active from +8 up or from −8 down
# Chain of NADPH oxidase 4 (Homo sapiens) (Q9NPH5 whole entry, looked up): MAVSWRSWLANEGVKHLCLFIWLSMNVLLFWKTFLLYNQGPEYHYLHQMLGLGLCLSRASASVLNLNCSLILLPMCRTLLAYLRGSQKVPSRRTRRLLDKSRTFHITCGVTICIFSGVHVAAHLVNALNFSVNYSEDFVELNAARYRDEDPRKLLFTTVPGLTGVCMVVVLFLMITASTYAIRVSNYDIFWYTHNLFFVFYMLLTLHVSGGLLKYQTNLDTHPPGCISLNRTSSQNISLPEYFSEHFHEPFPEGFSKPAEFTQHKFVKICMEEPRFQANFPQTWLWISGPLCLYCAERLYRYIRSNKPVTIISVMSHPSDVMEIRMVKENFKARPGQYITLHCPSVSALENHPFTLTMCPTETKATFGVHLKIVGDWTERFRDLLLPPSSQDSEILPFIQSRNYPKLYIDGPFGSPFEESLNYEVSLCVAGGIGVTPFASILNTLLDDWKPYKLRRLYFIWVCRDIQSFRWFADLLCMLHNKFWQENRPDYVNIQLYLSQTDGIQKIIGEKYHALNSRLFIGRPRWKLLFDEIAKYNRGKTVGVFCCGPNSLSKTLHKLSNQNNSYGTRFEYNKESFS
# [10] = biological target: NADPH oxidase 5 (Homo sapiens) (UniProt Q96PH1); experiment: compounds shifting NOX5 Amplex Red fluorescence – cell-based, HEK293-NOX5, NOX inhibitor project, primary screen (AID 1161); details: HEK293-NOX5, ionomycin, 45 min, higher = more signal
# Chain of NADPH oxidase 5 (Homo sapiens) (Q96PH1 whole entry, looked up): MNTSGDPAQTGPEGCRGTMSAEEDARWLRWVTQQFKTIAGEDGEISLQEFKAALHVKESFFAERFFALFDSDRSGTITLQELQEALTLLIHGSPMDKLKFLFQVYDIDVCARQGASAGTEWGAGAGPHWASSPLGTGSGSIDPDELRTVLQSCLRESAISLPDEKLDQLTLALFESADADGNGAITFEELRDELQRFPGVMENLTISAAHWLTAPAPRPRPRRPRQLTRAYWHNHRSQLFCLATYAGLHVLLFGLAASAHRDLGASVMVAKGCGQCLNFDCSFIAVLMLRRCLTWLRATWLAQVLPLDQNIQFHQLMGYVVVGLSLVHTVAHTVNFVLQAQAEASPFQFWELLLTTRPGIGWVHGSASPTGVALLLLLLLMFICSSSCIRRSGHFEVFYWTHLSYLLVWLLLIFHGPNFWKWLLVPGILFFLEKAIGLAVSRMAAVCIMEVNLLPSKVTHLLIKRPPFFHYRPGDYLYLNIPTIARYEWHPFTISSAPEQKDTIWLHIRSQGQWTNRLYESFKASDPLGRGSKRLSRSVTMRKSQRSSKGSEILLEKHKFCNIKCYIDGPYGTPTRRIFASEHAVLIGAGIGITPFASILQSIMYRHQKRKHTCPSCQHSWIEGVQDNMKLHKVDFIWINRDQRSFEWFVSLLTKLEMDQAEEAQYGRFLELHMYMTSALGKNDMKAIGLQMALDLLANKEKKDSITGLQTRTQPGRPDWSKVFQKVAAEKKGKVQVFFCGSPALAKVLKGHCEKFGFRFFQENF
# [11] = compound effects on lung adenocarcinoma cell viability – A549, calcein-AM fluorescence, 48 h, basal, profiling panel (AID 1162); details: higher = more signal; further: test concentration not given here
# [12] = compound effects on differentiated 3T3-L1 adipocyte viability – cell-based, 3T3-L1 adipocytes, calcein-AM fluorescence, 48 h, basal, profiling panel (AID 1163); details: 3T3-L1 adipocytes viability, higher = more signal; further: test concentration not given here
# [13] = compound effects on hepatocellular carcinoma cell viability – HepG2, calcein-AM fluorescence, 48 h, basal, profiling panel (AID 1164); details: higher = more signal; further: test concentration not given here
# [14] = compound effects on multiple myeloma cell viability – MM1S, calcein-AM fluorescence, 48 h, basal, profiling panel (AID 1165); details: higher = more signal;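 further: viability of MM1S multiple myeloma cells under basal unstimulated conditions; test concentration not given here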
# [15] = calcein-AM signal in unstimulated myeloma cells – cell-based, calcein-AM fluorescence, 48 h, PK04 Diversity Set, profiling panel (AID 1166); details: RPMI8226 myeloma viability, higher = more signal;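 further: cells grown under basal conditions without added stimulus; test concentration not given here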
# [16] = JC-1 mitochondrial signal, unstimulated HepG2 cells – cell-based, JC-1 fluorescence, 24 h, 100 nL compound, profiling panel (AID 1167); details: HepG2 mitochondrial potential, higher = more signal; further: test concentration not given here
# [17] = JC-1 mitochondrial signal, unstimulated adipocytes – cell-based, JC-1 fluorescence, 3T3-L1 adipocytes, 24 h, 100 nL compound, profiling panel (AID 1168); details: JC-1 mitochondrial fluorescence, higher = more signal, called active from +8 up or from −8 down; further: test concentration not given here
# [18] = JC-1 mitochondrial signal, unstimulated myeloma cells – cell-based, JC-1 fluorescence, RPMI8226, 24 h, 100 nL compound, profiling panel (AID 1169); details: JC-1 mitochondrial potential fluorescence, higher = more signal; further: test concentration not given here
# [19] = JC-1 mitochondrial signal, unstimulated MM1S myeloma – cell-based, JC-1 fluorescence, 24 h, 100 nL compound, profiling panel (AID 1170); details: MM1S mitochondrial potential, higher = more signal; further: test concentration not given here
# [20] = resazurin metabolic signal in A549 cells – cell-based, resazurin fluorescence, 24 h, PK04 Diversity Set, profiling panel (AID 1171); details: A549 viability, higher = more signal, called active from +8 up or from −8 down; further: test concentration not given here
Compound,z-score [1],composite z-score [2],z-score [3],z-score [4],z-score [5],z-score [6],z-score [7],z-score [8],z-score [9],z-score [10],z-score [11],z-score [12],z-score [13],z-score [14],z-score [15],z-score [16],z-score [17],z-score [18],z-score [19],z-score [20]
COc1ccc([Si](C)(C)[C@H]2[C@H](CCn3cc([C@H](O)c4ccccc4)nn3)O[C@@]3(C(=O)N(C)c4ccccc43)[C@@H]2C)cc1,0.294 (inactive),0.573,5.08 (inactive),1.5 (inactive),0.56 (inactive),0.866 (inactive),0.334,-0.0243 (inactive),0.0296 (inactive),-1.24,0.239,-0.233,0.132,-0.615,-1.79,-0.602,0.331 (inactive),-1.16,-0.396,0.32 (inactive)
COCCCNC(=O)[C@@]1(Cc2ccccc2CN=[N+]=[N-])N=C(c2ccc(OCCCO)cc2)O[C@H]1c1ccccc1CN=[N+]=[N-],1.16 (inactive),0.123,31.4 (active),48.5 (active),2.97 (inactive),26.4 (active),2.88,-3.05 (inactive),-0.796 (inactive),-1.91,-0.768,1.56,-0.983,-2.88,-3.94,1.57,2.31 (inactive),-1.2,-2.64,-1.2 (inactive)
O=C1C2C=CC(C(O)c3cc(C(F)(F)F)cc(C(F)(F)F)c3)N(Nc3ccccc3)C2C(=O)N1c1ccccc1 (stereo not given),-0.355 (inactive),0.345,4.95 (inactive),2.77 (inactive),-2.01 (inactive),2.64 (inactive),-0.62,0.376 (inactive),-4.65 (inactive),-1.33,1.3,-1.48,0.662,-2.24,-3.52,-4.32,-1.36 (inactive),-0.982,-0.994,0.626 (inactive)
C#CCN(C/C=C/c1ccccc1)[C@H](CO)c1ccccc1,-1.3 (inactive),-0.241,6.86 (inactive),0.893 (inactive),0.0025 (inactive),0.305 (inactive),-0.617,0.403 (inactive),0.04 (inactive),-3.98,-1.94,-0.27,-1.76,-2.02,-1.96,-2.74,-0.471 (inactive),-0.746,0.0614,-0.96 (inactive)
CCOC(=O)C[C@H]1[C@H](OC(=O)c2ccc(C(=O)c3ccccc3)cc2)[C@@H](NC(=O)c2ccccc2)c2cc(OCCCO)ccc2N1C(=O)c1ccccc1,-0.402 (inactive),0.228,2.54 (inactive),0.218 (inactive),0.0495 (inactive),0.357 (inactive),-0.294,-0.613 (inactive),0.646 (inactive),0.0914,0.223,1.05,0.496,0.358,0.17,0.601,0.00705 (inactive),0.892,0.0929,0.254 (inactive)
[N-]=[N+]=NCc1ccccc1[C@@H]1OC(c2ccc(OCCCO)cc2)=N[C@]1(CCS(=O)(=O)c1ccccc1)C(=O)N1CCCCC1,0.323 (inactive),0.522,22.8 (active),7.3 (inactive),1.59 (inactive),1.06 (inactive),0.34,0.196 (inactive),1.19 (inactive),2,1.26,-0.418,1.43,-0.504,-0.0169,-0.132,-0.159 (inactive),-0.653,-1.87,-0.182 (inactive)
O=C(O)C1N=C(c2ccc(OCCCO)cc2)N(c2ccccc2)O1 (stereo not given),0.0785 (inactive),0.0245,18.5 (active),2.35 (inactive),0.874 (inactive),0.497 (inactive),-0.284,-2.6 (inactive),0.0373 (inactive),-0.638,-0.906,0.135,-0.0572,0.569,-0.547,-0.142,0.663 (inactive),-1.22,-0.228,0.417 (inactive)
COCC(=C=CC[C@H](O)c1cccc(OCCO)c1)CCO,0.223 (inactive),-0.0508,2.69 (inactive),-0.115 (inactive),0.104 (inactive),0.0864 (inactive),0.0095,-1.67 (inactive),-0.625 (inactive),-0.539,-0.243,-0.214,-0.909,0.269,0.256,-0.206,0.244 (inactive),-0.574,-0.451,0.614 (inactive)
COC(=O)[C@H](Cc1ccccc1)N[C@H](/C=C/C1CC1)[C@@H](O)Cc1ccccc1,1.85 (inactive),-0.235,0.786 (inactive),-0.96 (inactive),-0.868 (inactive),-1.83 (inactive),2.14,0.455 (inactive),0.0154 (inactive),-2.49,-0.531,-0.451,0.021,0.18,0.732,1.46,0.792 (inactive),-0.52,-1.88,1.2 (inactive)
